Compounds with a hit are over-represented: about 19% of the library has one in this group of screens.
TDP1 cell noCPT: qHTS for Inhibitors of human tyrosyl-DNA phosphodiesterase 1 (TDP1): qHTS in cells in absence of CPT | AID 686978, 2013 | DT40 Tdp1-/- hTDP1 cells, no CPT, ATP luminescence, 48 h | 420,000 compounds, 15% hits | Potency, µM (titrated, usually from 46.2 µM), for inactives: at the top dose activity change, negative = growth inhibition, actives largely listed as inhibitors; note: potency is the fitted concentration of half-maximal effect; nearly all actives have a fitted effect of over 55% in size
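A cellular qHTS used chicken DT40 cells lacking endogenous Tdp1 but carrying stably transfected human TDP1. Compounds were applied without camptothecin, and cell growth kinetics were judged by ATP-dependent luminescence after ≥48 hr.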
HT1080NT lethal: kills 2HG-producing HT-1080-NT fibrosarcoma cells; HT-1080-NT fibrosarcoma viability, CellTiter-Glo ATP luminescence, 48 h; Potency, µM (series often up to 46.1 µM), without a hit: top-dose activity, negative = less viability, actives largely listed as cytotoxic; 360,000 compounds, 1.6% hits;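 note: NT is the 2HG producing partner of a matched IDH1 knockdown line; potency is the fitted concentration of half-maximal effect; 0% = DMSO-treated cells and -100% = media-only wells without cells; nearly all actives have a fitted effect of over 55% in size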
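Luminescent CellTiter-Glo readout after 48 hours of compound exposure at 37 degrees C defined viability of HT-1080-NT cells. Activity was normalized to DMSO wells and cell-free media wells; concentration-response curves were fitted and assigned curve classes.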
DT40 TDP1 CPT: growth inhibition of DT40 Tdp1-/-;hTDP1 cells with camptothecin (screen for TDP1 inhibitors). chicken DT40 Tdp1-/-;hTDP1 cells + 20 nM CPT, ATP luminescence, 48 h. Potency, µM (doses to about 46.2 µM), for the others: top-dose activity change, negative = growth inhibition, most hits filed as inhibitors. 420,000 compounds, 12% hits; note: potency is the fitted concentration of half-maximal effect; nearly all actives have a fitted effect of over 55% in size
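Chicken DT40 Tdp1-/- cells complemented with human TDP1, 400 cells/well, exposed to compounds plus 20 nM camptothecin for at least 48 h at 37 C; viability read as ATP content by CellTiter-Glo luminescence.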
IL1B secr inh: inhibitors of inflammasome signaling (IL-1 beta secretion); THP-1 LPS/ATP IL-1B secretion, AlphaLISA, 16 h; stronger effect = lower value; activity change, % at 57.5 µM; 360,000 compounds, 4.7% hits; AID 743279; in the data active = activity change below about -50%; inconclusive = mostly about -30% to -49%
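Secreted IL-1B measured by AlphaLISA bead assay after 16 h compound exposure of THP-1 cells; compounds (final up to 57.5 uM) added 1 h before LPS (250 ng/mL) and ATP (1.25 mM) stimulation; lower signal means less secretion.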
HT1080 IDH1KD tx: kills HT-1080 cells with IDH1 knockdown; HT-1080 IDH1 knockdown viability, ATP luminescence, 48 h; Potency, µM (series often up to 46.1 µM), inactives show at the highest dose activity, negative = toxicity, most hits filed as cytotoxic; 360,000 compounds, 2% hits; AID 686971;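 note: potency is the fitted concentration of half-maximal effect; 0% = DMSO wells and -100% = cell-free medium wells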
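Using the IDH1-knockdown HT-1080 line run in the same batch and compound series as the NT line, viability after 48 h at 37 °C was determined by CellTiter-Glo luminescence and expressed as % activity.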
Active calls of the source: *; ? = inconclusive; nt = no result shown; [ ] = another dose, or the depositor's remark. Unless noted, calls come from the whole dose curve; as a rule, active = well fitted curve in the direction sought with a large enough effect; inconclusive = small, poorly fitted or top-dose-only effect, or another doubt; inactive = no such curve, though single readings can be large; an effect the other way counts as inactive or inconclusive. Unless noted, % is set by controls: 0 for no effect and ±100 for the full control effect.

SMILES | TDP1 cell noCPT | HT1080NT lethal | DT40 TDP1 CPT | IL1B secr inh | HT1080 IDH1KD tx
CCOc1cc(NC(=S)NCCOC)c(OCC)cc1NC(=O)c1ccco1 | ? | -3% | -29% | 18 | 0%
O=C(NC(=S)Nc1ccccn1)c1ccc(-c2ccccc2)cc1 | 18µM* | -11% | 21µM* | -29 | -21%
COc1ccc(C(=O)Sc2ccc(Cl)cc2)cc1OC | 12µM* | ? | 8.2µM* | -84* | ?
Cc1c(C(=O)NC(C)(C)C)sc2ncnc(NCCN(C)C)c12 | -20% | nt | 17%[9.04 µM] | nt | nt
Cc1cc(C)cc(N(CC(=O)NCC2CCCO2)C(=O)CCC(=O)Nc2cc(C)on2)c1 (stereo not drawn) | -8% | 5% | -19% | -1 | 6%
O=C(C[n+]1ccccc1Cl)c1ccc(F)cc1 | -16% | nt | -14% | nt | nt
N#C/C(=C\c1ccccc1)C(=O)Nc1cccnc1 | 6% | -2% | 1% | 13 | -2%
CCN(CC)S(=O)(=O)c1ccc(OCCNS(C)(=O)=O)cc1 | 16µM* | 0% | 6.5µM* | -2 | -10%
CCOc1cc(CNc2ccc(N(C)C)cc2)cc(Br)c1OCC(=O)NC(C)(C)C | 21µM* | ? | 18µM* | -11 | ?
COc1ccccc1NC(=O)C(C)Nc1ccc(C)c(Cl)c1 (stereo not drawn) | ? | -18% | -15% | -6 | -6%
COc1ccccc1CNC(=O)Cn1c(=O)nc(-c2ccccc2F)c2cc(Cl)ccc21 | 6.5µM* | nt | ? | nt | nt
COCCNC(=O)C1(C)CCCN(Cc2ccc(C)c3ccccc23)C1 (stereo not drawn) | 16µM* | -8% | 21µM* | ? | -17%
Cc1cc(F)ccc1NC(=O)C(c1ccccc1)N1Cc2ccccc2C1=O (stereo not drawn) | -12% | nt | 3% | nt | nt
COCC(=O)N1CCC2(CC1)CCN(C(=O)Nc1cccc(C#N)c1)CC2 | -11% | nt | -8% | nt | nt
CCOC(=O)C1CC(c2ccccc2)=NNC1=O (stereo not drawn) | 5% | 13% | 12% | 6 | 0%
N.N.O=C(O)C1(C(=O)O)CCC1.[Pt] | -6% | nt | 2% | nt | nt
COc1ccc(-c2noc(-c3ccc(N4CCOCC4)c([N+](=O)[O-])c3)n2)cc1OC | -2% | nt | -13% | nt | nt
CCOC(=O)c1ccc(N2CCN(c3cc(C)ccc3C)CC2)c(NC(=O)Nc2ccccc2)c1 | 2.9µM* | nt | 5.8µM* | nt | nt
CCOc1ccc(NC(=O)c2c(NCc3cccs3)sc3c2CCCCC3)cc1 | 23µM* | nt | ? | nt | nt
O=C(CCSc1ccc(Br)cc1)c1ccc(O)cc1 | 4.1µM* | -2% | 3.7µM* | -25 | -4%
O=[N+]([O-])c1cc(Br)c(O)c(C=Nc2ccc(N3CCOCC3)cc2)c1 | ? | -13% | -19% | 30 | -15%
O=C(Nc1cc(Sc2nc3ccccc3s2)cc([N+](=O)[O-])c1)c1ccccc1 | 16µM* | -22% | ? | 19 | -25%
COc1cc(OC)cc(C(=O)Nc2ccc(-n3cnnn3)c(C)c2)c1 | ? | -7% | -24% | -68* | -3%
COc1ccc(-c2cc3c(=O)n(CC(=O)NCCCN4CCN(Cc5ccccc5)CC4)ncn3n2)cc1 | 5.2µM* | 1% | 9.2µM* | 16 | 0%
COc1cc2c(c(OC)c1)C(c1cccc(F)c1F)CC(=O)N2 (stereo not drawn) | -4% | nt | -17% | nt | nt
SMILES | TDP1 cell noCPT | HT1080NT lethal | DT40 TDP1 CPT | IL1B secr inh | HT1080 IDH1KD tx
Cc1cc(C)c(S(=O)(=O)/N=C2\C=C(Nc3ccc(C(=O)O)cc3)C(=O)c3ccccc32)c(C)c1 | 3.7µM* | 8.2µM* | 3.7µM* | -104* | 4.1µM*
COc1ccc(NCC(=O)N/N=C/C2CCCCC2)cc1 | 15% | -9% | 1% | 1 | -6%
O=C(NC(=S)NC(c1ccccc1)c1ccncc1)c1ccccc1 (stereo not drawn) | 12µM* | -25% | 15µM* | -79* | ?
O=C(Nc1ccc(Cl)c(Cl)c1)C1=Cc2ccccc2OC1 | 23µM* | ? | ? | ? | ?
CC(CCc1ccc(O)cc1)N(C)CCc1ccccc1 (stereo not drawn) | -3% | 7% | -27% | -3 | 7%
CCN1Cc2cccc(C(=O)Nc3ccc(F)cc3)c2C1=O | -19% | nt | -9% | nt | nt
